The entries come from a sample that favours the strongest signals as a whole.
Key:
Test in all cases: glycan array binding signal (z-score within array); higher = stronger binding
Details in all cases: glycan notation: IUPAC condensed, linker removed
[1] = biological target: Fuc(a1-2)Gal(b1-3)[Fuc(a1-4)]GlcNAc
Method in brief: (§1)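 Arrays were curated from the Consortium for Functional Glycomics database, 3228 in total, and kept only where the protein sequence was available. Binding is expressed as a within-array Z-score. This score was averaged across arrays of the same protein sequence at different concentrations or buffers and across linkers, and negative values can be read as non-binding.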

[2] = biological target: Fuc(a1-2)[Gal(a1-3)]Gal
Method in brief: as §1

[3] = biological target: Fuc(a1-2)[Gal(a1-3)]Gal(b1-4)Glc
Method in brief: as §1

[4] = biological target: Fuc(a1-2)[GalNAc(a1-3)]Gal(b1-3)GalNAc(a1-3)[Fuc(a1-2)]Gal(b1-4)GlcNAc
Method in brief: as §1

[5] = biological target: Fuc(a1-2)[GalNAc(a1-3)]Gal(b1-3)GalNAc(b1-3)Gal(a1-4)Gal(b1-4)Glc
Method in brief: as §1

[6] = biological target: Fuc(a1-2)[GalNAc(a1-3)]Gal(b1-3)GlcNAc(b1-2)Man(a1-3)[Fuc(a1-2)[GalNAc(a1-3)]Gal(b1-3)GlcNAc(b1-2)Man(a1-6)]Man(b1-4)GlcNAc(b1-4)[Fuc(a1-6)]GlcNAc
Method in brief: as §1

[7] = biological target: Fuc(a1-2)[GalNAc(a1-3)]Gal(b1-4)GlcNAc(b1-6)GalNAc
Method in brief: as §1

[8] = biological target: Gal(a1-3)Gal(b1-3)GlcNAc
Method in brief: as §1

[9] = biological target: Gal(a1-3)Gal(b1-4)Glc
Method in brief: as §1

[10] = biological target: Gal(a1-3)Gal(b1-4)GlcNAc(b1-2)Man(a1-3)[Gal(a1-3)Gal(b1-4)GlcNAc(b1-2)Man(a1-6)]Man(b1-4)GlcNAc(b1-4)GlcNAc
Method in brief: as §1

[11] = biological target: Gal(a1-3)Gal(b1-4)[Fuc(a1-3)]GlcNAc(b1-2)Man(a1-3)[Gal(a1-3)Gal(b1-4)[Fuc(a1-3)]GlcNAc(b1-2)Man(a1-6)]Man(b1-4)GlcNAc(b1-4)GlcNAc
Method in brief: as §1

[12] = biological target: Gal(a1-3)GalNAc
Method in brief: as §1

[13] = biological target: Gal(a1-3)[Gal(a1-4)]Gal(b1-4)GlcNAc
Method in brief: as §1

[14] = biological target: Gal(a1-4)Gal(b1-4)GlcNAc(b1-2)Man(a1-3)[Gal(a1-4)Gal(b1-4)GlcNAc(b1-2)Man(a1-6)]Man(b1-4)GlcNAc(b1-4)GlcNAc
Method in brief: as §1

[15] = biological target: Gal(a1-4)Gal(b1-4)GlcNAc(b1-3)Gal(b1-4)Glc
Method in brief: as §1

[16] = biological target: Gal(b1-3)Gal(b1-4)GlcNAc
Method in brief: as §1

[17] = biological target: Gal(b1-3)GlcNAc
Method in brief: as §1

[18] = biological target: Gal(b1-3)GlcNAc(b1-3)Gal(b1-4)GlcNAc
Method in brief: as §1

[19] = biological target: Gal(b1-3)GlcNAc(b1-3)Gal(b1-4)[Fuc(a1-3)]GlcNAc(b1-6)[Gal(b1-3)GlcNAc(b1-3)]Gal(b1-4)Glc
Method in brief: as §1

[20] = biological target: Gal(b1-3)[Fuc(a1-4)]GlcNAc(b1-2)Man(a1-3)[Gal(b1-3)[Fuc(a1-4)]GlcNAc(b1-2)Man(a1-6)]Man(b1-4)GlcNAc(b1-4)[Fuc(a1-6)]GlcNAc
Method in brief: as §1

[21] = biological target: Gal(b1-4)Glc6S
Method in brief: as §1

[22] = biological target: Gal(b1-4)GlcNAc(a1-6)Gal(b1-4)GlcNAc
Method in brief: as §1

[23] = biological target: Gal(b1-4)GlcNAc(b1-2)Man(a1-3)[Gal(b1-4)GlcNAc(b1-2)Man(a1-6)]Man(b1-4)GlcNAc(b1-4)GlcNAc
Method in brief: as §1

[24] = biological target: Gal(b1-4)GlcNAc(b1-2)[Gal(b1-4)GlcNAc(b1-4)]Man(a1-3)[Gal(b1-4)GlcNAc(b1-2)[Gal(b1-4)GlcNAc(b1-6)]Man(a1-6)]Man(b1-4)GlcNAc(b1-4)GlcNAc
Method in brief: as §1

[25] = biological target: Gal(b1-4)GlcNAc(b1-3)Gal(b1-3)GalNAc
Method in brief: as §1

[26] = biological target: Gal(b1-4)GlcNAc(b1-3)Gal(b1-4)GlcNAc(b1-2)Man(a1-3)[Gal(b1-4)GlcNAc(b1-3)Gal(b1-4)GlcNAc(b1-2)Man(a1-6)]Man(b1-4)GlcNAc(b1-4)GlcNAc
Method in brief: as §1

[27] = biological target: Gal(b1-4)GlcNAc(b1-3)Gal(b1-4)GlcNAc(b1-2)[Gal(b1-4)GlcNAc(b1-3)Gal(b1-4)GlcNAc(b1-6)]Man(a1-6)[Gal(b1-4)GlcNAc(b1-3)Gal(b1-4)GlcNAc(b1-2)Man(a1-3)]Man(b1-4)GlcNAc(b1-4)[Fuc(a1-6)]GlcNAc
Method in brief: as §1

B1: PX14375C-bth-509-28-509 (Bacteroides thetaiotaomicron) (protein)
chain: RSPQGQFTEDDNPNALVNGKIYNVYTMMRSFDITAGTPAIAIHYLRSEDSEKGSIPSDGSDVAEMYDDFLYTPTNGLLGSYWGKNYAIIYQCNDILDAIAEKETAGQTETEDIINKGEASFFRAYCYFNLVRAFGEVPLVTYKINDASEANIPKTTADKIYEQIDTDLKTAEESLPETWSTEYTGRLTWGAARSLHARTYMMRSDWDNMYKASTDVINKGLYNLKTPYNEIFTDDGENSGGSIFELQCTATAALPQSDVIGSQFCEVQGVRGAGQWDLGWGWHMATQLMADAYETGDPRKNATLLYFRKTDDEPITPENTNEPYGESPISPAMGAYFNKKAYTDPALRKEYTNKGFWVNIRLIRYSDVVLMAAEAANEKNIPGEAVDYLEMVRARARGTNTNILPKITTNDQGELREAIRHERRVELGLEPDRFYDLVRWGIASEVLHAAGKVNYQDKNALLPLPQSEIDKSKGVLVQNPDY
For B1, the “glycan array binding signal (z-score)” value [1] was -0.397, the “glycan array binding signal (z-score)” value [2] was -0.193 and the “glycan array binding signal (z-score)” value [3] was 0.04. The “glycan array binding signal (z-score)” value [4] was -0.112, the “glycan array binding signal (z-score)” value [5] was -0.355 and the “glycan array binding signal (z-score)” value [6] was -0.19. The “glycan array binding signal (z-score)” value [7] was 3.04, the “glycan array binding signal (z-score)” value [8] was -0.256 and the “glycan array binding signal (z-score)” value [9] was -0.196. For the same binder, the “glycan array binding signal (z-score)” value [10] was 0.762, the “glycan array binding signal (z-score)” value [11] was 1.41 and the “glycan array binding signal (z-score)” value [12] was -0.254. For the same binder, the “glycan array binding signal (z-score)” value [13] was 2.55, the “glycan array binding signal (z-score)” value [14] was -0.374 and the “glycan array binding signal (z-score)” value [15] was -0.341. For the same binder, the “glycan array binding signal (z-score)” value [16] was -0.316, the “glycan array binding signal (z-score)” value [17] was -0.186 and the “glycan array binding signal (z-score)” value [18] was -0.144. The “glycan array binding signal (z-score)” value [19] was -0.581, the “glycan array binding signal (z-score)” value [20] was 0.351 and the “glycan array binding signal (z-score)” value [21] was 0.533. For the same binder, the “glycan array binding signal (z-score)” value [22] was -0.071, the “glycan array binding signal (z-score)” value [23] was 6.16 and the “glycan array binding signal (z-score)” value [24] was 1.28. For the same binder, the “glycan array binding signal (z-score)” value [25] was -0.287, the “glycan array binding signal (z-score)” value [26] was 4.35 and the “glycan array binding signal (z-score)” value [27] was 12.3.

From the supplement of paper PMC8728848
